# Results from PubChem BioAssay (NCATS).
# Where “and” joins values, the source holds several entries; their conditions need not be identical. Equal entries are not always repeated. Results filed as inconclusive are left out. Entries that show only a call come without a potency. Where a structure was tested more than once in an assay, its records may differ in their call. Calls of active or inactive are those of the source. The call rests on the fitted dose curve; in most records, active means well fitted curve in the direction sought with a large enough effect; inconclusive means small, poorly fitted or top-dose-only effect, or another doubt; inactive means no such curve, though single readings can be large; an effect the other way counts as inactive or inconclusive.
# Tests used:
# [1] = qHTS assay to identify small molecule inhibitors of chordoma cells - UCH-1 (AID 1259355); further: nearly all actives have a fitted effect of over 55% in size; further: potency means the concentration at half of the fitted maximal effect
# Summary of the method: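 800 cells/well, overnight attach; compounds pinned at 15 concs, then auranofin/camptothecin/doxorubicin/rubitecan/topotecan combo added; 48hr 37 C, 5% CO2; CellTiter-Glo, 30min RT, luminescence.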
# [2] = qHTS assay to identify small molecule inhibitors of chordoma cells - UCH-2 (AID 1259356)
# [3] = P-glycoprotein substrates identified in KB-8-5-11 adenocarcinoma cell line, qHTS therapeutic library screen (AID 1346987); further: nearly all actives have a fitted effect of over 65% in size; further: potency means the concentration at half of the fitted maximal effect
# Summary of the method: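 Compounds are pinned in dose-response onto KB-8-5-11 cells (500 cells/well, colchicine-free medium) and left 72 h at 37 degree C. CellTiter-Glo luminescence then yields AC50 values.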
# [4] = Identifying Small Molecule Inhibitors of Pancreatic Cancer Stem Cells (A2780, Spheroid) (AID 1259357); settings: A2780 spheroid viability;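 further: potency means the concentration at half of the fitted maximal effect; compound exposure lasted 48 h before the ATP luminescence read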
# Summary of the method: (§1)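 Viability is scored by CellTiter-Glo luminescence 48 h after dosing, expressed as percent activity against vehicle and no-cell references. Spheroid formats rely on cells cultured 14 days in stem cell media beforehand.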
# [5] = Identifying Small Molecule Inhibitors of Pancreatic Cancer Stem Cells (SN12C, Adherent) (AID 1259358);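 further: cell survival measured after 48 h of compound exposure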; further: potency means the concentration at half of the fitted maximal effect
# Summary of the method: (§2)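 Adherent (2D) versus sphere (3D) formats; spheres generated 14 d in SCM beforehand. Compound transferred by pin tool after 4 h, 48 h incubation, CellTiter-Glo endpoint.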
# [6] = Identifying Small Molecule Inhibitors of Pancreatic Cancer Stem Cells (Panc1, Spheroid) (AID 1259359); settings: Panc1 spheroid cancer stem cell viability;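 further: potency means the concentration at half of the fitted maximal effect; compound exposure lasted 48 h before reading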
# Summary of the method: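 Monolayer and spheroid cultures are compared. Spheroids form over 14 days in stem cell medium on hydrogel-coated low-attachment plates, then are exposed to compound for 48 h before CellTiter-Glo luminescence.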
# [7] = Identifying Small Molecule Inhibitors of Pancreatic Cancer Stem Cells (Panc1, Adherent) (AID 1259362); settings: Potency: viability; further: potency means the concentration at half of the fitted maximal effect
# Summary of the method: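 Cytotoxicity read by CellTiter-Glo luminescence after 48 h compound exposure at 37C; percent activity scaled between DMSO-treated cells and cell-free wells. Spheroid formats used cells pre-formed 14 days in stem cell media on hydrogel.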
# [8] = P-glycoprotein substrates identified in KB-3-1 adenocarcinoma cell line, qHTS therapeutic library screen (AID 1346986); settings: outcome: dose series up to 44.5 µM unless noted; further: nearly all actives have a fitted effect of over 60% in size
# Summary of the method: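 Viability read by CellTiter-Glo after 72 h compound exposure in dose-response of KB-3-1 and KB-8-5-11 (P-gp-high) cells. Hits needed AC50 < 10 uM, >50% maximum response and curve class -1.1 to -2.4. Cherry-picks retested ± tariquidar, including pcDNA/MDR-19 HEK-293 pair.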
# [9] = Identifying Small Molecule Inhibitors of Pancreatic Cancer Stem Cells (SN12C, Spheroid) (AID 1259360)
# Summary of the method: as §1
# [10] = Identifying Small Molecule Inhibitors of Pancreatic Cancer Stem Cells (A278, Adherent) (AID 1259361); further: nearly all actives have a fitted effect of over 35% in size
# Summary of the method: as §2
# [11] = outcome: at 44.5 µM (top of the series) unless noted
smiles,measurement,setting,value
CS(=O)(=O)Nc1ccc([N+](=O)[O-])cc1Oc1ccccc1,Potency,[1],inactive
same,outcome,[2],inactive
same,Potency,[3]; [11],inactive
CS(=O)(=O)CCNCc1ccc(-c2ccc3ncnc(Nc4ccc(OCc5cccc(F)c5)c(Cl)c4)c3c2)o1,Potency,[1],inactive
same,outcome,[2],inactive
same,Potency,[4],16.6 µM (active)
same,Potency,[5],0.418 µM (active)
same,Potency,[6],37.2 µM (active)
same,Potency,[7],20.9 µM (active)
same,Potency,[3]; [11],18.7 µM (active) and inactive and 20.6 µM (active)
CC(C)NCC(O)COc1ccc(CCOCC2CC2)cc1 (stereo not given),Potency,[1],inactive
same,outcome,[2],inactive
CC(=O)OCC(CCn1cnc2cnc(N)nc21)COC(C)=O,Potency,[1],inactive
same,outcome,[2],inactive
same,Potency,[3]; [11],inactive
CC1(CN2CCC(n3c(=O)[nH]c4ccccc43)CC2)OCc2ccccc2-n2cccc21 (stereo not given),Potency,[1],inactive
same,outcome,[2],inactive
same,Potency,[5],inactive
same,Potency,[3]; [11],inactive
CN(CCOc1ccc(NS(C)(=O)=O)cc1)CCc1ccc(NS(C)(=O)=O)cc1,Potency,[1],inactive
same,outcome,[2],inactive
same,Potency,[3]; [11],inactive
NC(CO)C(=O)NNCc1ccc(O)c(O)c1O (stereo not given),Potency,[1],inactive
same,outcome,[2],inactive
same,Potency,[3]; [11],inactive
O=c1[nH]cc(F)c(=O)[nH]1,Potency,[1],inactive
same,outcome,[2],inactive
CC1(C)O[C@H]2CC(=O)OC[C@]23[C@H]2CC[C@@]4(C)[C@H](c5ccoc5)OC(=O)[C@H]5O[C@]54[C@]2(C)C(=O)C[C@@H]13,Potency,[1],inactive
same,outcome,[2],inactive
same,outcome,[8],inactive
same,Potency,[3]; [11],inactive
CC(C)(C)C(=O)Oc1ccc(S(=O)(=O)Nc2ccccc2C(=O)NCC(=O)O)cc1,Potency,[1],inactive
same,outcome,[2],inactive
same,outcome,[8],inactive
same,Potency,[3]; [11],inactive
CC1COc2c(N3CCN(C)CC3)c(F)cc3c(=O)c(C(=O)O)cn1c23 (stereo not given),Potency,[1],inactive
same,outcome,[2],inactive
same,outcome,[8],inactive
same,Potency,[3]; [11],inactive
O=C(c1ccc(OCCN2CCCCC2)cc1)c1c(-c2ccc(O)cc2)sc2cc(O)ccc12,Potency,[1],inactive
same,outcome,[2],inactive
same,outcome,[8],inactive
CN1CCC(=C2c3ccccc3CC(=O)c3sccc32)CC1,Potency,[1],inactive
same,outcome,[2],inactive
NCCc1cnc[nH]1,Potency,[1],inactive
same,outcome,[2],inactive
same,outcome,[8],inactive
same,Potency,[3]; [11],inactive
Cn1ccc2cc3c(cc21)CCN3C(=O)Nc1cccnc1,Potency,[1],inactive
same,outcome,[2],inactive
same,Potency,[5],inactive
same,outcome,[9],inactive
same,IC50 (viability decrease),[10],inactive
same,Potency,[3]; [11],inactive
COc1nc(C)nc(Cl)c1NC1=NCCN1,Potency,[1],inactive
same,outcome,[2],inactive
same,Potency,[3]; [11],inactive
CN(C)C(=N)N=C(N)N,Potency,[1],inactive
same,outcome,[2],inactive
same,Potency,[5],inactive
same,IC50 (viability decrease),[10],inactive
same,Potency,[7],inactive
same,outcome,[8],inactive [setting not given]
same,outcome,"[3]; KB-8-5-11 (P-gp overexpressing) viability, CellTiter-Glo, 72 h, at 44.5 µM (top of the series)",inactive
same,outcome,[3]; [11],inactive [setting not given]
Cc1ccc(-c2cc(C(F)(F)F)nn2-c2ccc(S(N)(=O)=O)cc2)cc1,Potency,[1],inactive
same,outcome,[2],inactive
same,outcome,[8],inactive
C[C@H]1c2cccc(O)c2C(O)=C2C(=O)[C@]3(O)C(O)=C(C(N)=O)C(=O)[C@@H](N(C)C)[C@@H]3[C@@H](O)[C@@H]21,Potency,[1],inactive
same,outcome,[2],inactive
same,Potency,[3]; [11],inactive
NCCCCCC(=O)O,Potency,[1],inactive
same,outcome,[2],inactive
same,Potency,[3]; [11],inactive
Nc1c2c(nc3ccccc13)CCCC2,Potency,[1],inactive
same,outcome,[2],inactive
same,outcome,[8],inactive
CC(C)(Oc1ccc(C2CC2(Cl)Cl)cc1)C(=O)O (stereo not given),Potency,[1],inactive
same,outcome,[2],inactive
same,outcome,[8],inactive [at 93.4 µM]
same,Potency,[3]; [11],inactive
CN1CCN2c3ccccc3Cc3ccccc3C2C1 (stereo not given),Potency,[1],inactive
same,outcome,[2],inactive
CCC1(C)CC(=O)NC1=O (stereo not given),Potency,[1],inactive
same,outcome,[2],inactive
same,Potency,[3]; [11],inactive
O=c1c(O)c(-c2ccc(O)c(O)c2)oc2cc(O)cc(O)c12,Potency,[1],inactive
same,outcome,[2],inactive
same,IC50 (viability decrease),[10],29.6 µM (active)
same,Potency,[3]; [11],inactive
O=C(Nc1ccc([N+](=O)[O-])cc1Cl)c1cc(Cl)ccc1O,Potency,[1],3.98 µM (active)
Cn1c(=O)c2[nH]cnc2n(C)c1=O,Potency,[1],inactive
same,outcome,[2],inactive
same,Potency,[3]; [11],inactive
CC(COc1ccccc1)N(CCCl)Cc1ccccc1 (stereo not given),Potency,[1],inactive
same,outcome,[2],inactive
CN1C(C(=O)Nc2ccccn2)=C(O)c2ccccc2S1(=O)=O,Potency,[1],inactive
same,outcome,[2],inactive
same,Potency,[3]; [11],inactive
Cc1cn([C@H]2C=C[C@@H](CO)O2)c(=O)[nH]c1=O,Potency,[1],inactive
same,outcome,[2],inactive
same,outcome,[8],inactive [at 93.4 µM]
same,Potency,[3]; [11],inactive
CN(C)c1nc(N(C)C)nc(N(C)C)n1,Potency,[1],inactive
same,outcome,[2],inactive
same,Potency,[3]; [11],inactive
Clc1ccc(C(c2ccccc2Cl)C(Cl)Cl)cc1 (stereo not given),Potency,[1],inactive
same,outcome,[2],inactive
CCCNCC(O)COc1ccccc1C(=O)CCc1ccccc1 (stereo not given),Potency,[1],inactive
same,outcome,[2],inactive
